PubChem BioAssay (EPA / NIEHS)
Records with an inconclusive call do not appear. The source made the active and inactive calls. Rule for the calls, unless noted: active = hit-call score of the fitted dose curve at least 0.9, where 1 is the maximum; inactive = score below 0.9.

Columns and labels:
[1] = ATG_M_06_TRANS: Attagene TRANS-FACTORIAL HepG2 Assay for M06 Transcription Factor (Internal Marker) (AID 2282983; active = hit-call score of the fitted dose curve at least 0.9, where 1 is the maximum;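 note: reporter transcript level by RT-PCR then capillary electrophoresis fluorescence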); conditions: HepG2 Attagene TRANS M06 internal marker reporter
Summary of the method: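 Read-out: fluorescent reporter cDNA fragments resolved by capillary electrophoresis after RT-PCR and HpaI cut. Source cells were HepG2 carrying transfected multi-reporter GAL4 constructs, dosed 24 h. Increase over DMSO control analysed.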

[2] = ATG_M_32_TRANS: Attagene TRANS-FACTORIAL HepG2 Assay for M32 Transcription Factor (Internal Marker) (AID 2282984; active = hit-call score of the fitted dose curve at least 0.9, where 1 is the maximum;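 note: transcript level of a background control reporter unit measured by RT-PCR and capillary electrophoresis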); conditions: HepG2 Attagene TRANS M32 internal marker reporter
Summary of the method: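 Internal background reporter in transfected HepG2: after 24 h chemical exposure, RNA reverse-transcribed, reporter cDNA amplified, fluorescently labelled and HpaI-cut, then sized by capillary electrophoresis. Gain of signal fitted against DMSO control.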

[3] = molecular target: Transcriptional activator Myb (Homo sapiens) (UniProt P10242); experiment: ATG_Myb_CIS: Attagene CIS-FACTORIAL HepG2 Assay for human Myeloblastosis (Myb) Proto-Oncogene Transcription Factor (AID 2282986); conditions: HepG2 Attagene CIS-FACTORIAL Myb reporter transcription; actives raise or lower the signal
Summary of the method: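 Using HepG2 liver cells bearing transiently transfected cis-promoter reporter constructs, the assay measures induction or loss of reporter mRNA after 24 hours of dosing. Detection used fluorescently labeled RT-PCR products separated by capillary electrophoresis.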

[4] = ATG_NFI_CIS: Attagene CIS-FACTORIAL HepG2 Assay for human Nuclear Factor I (NFI) (AID 2282989); conditions: HepG2 cis-regulatory reporter, NFI response element transcription; actives raise or lower the signal
Summary of the method: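 Cells: human liver HepG2, transiently transfected with promoter-regulated reporter transcription units. Exposure 24 h. Detection: fluorescent RT-PCR products separated by capillary electrophoresis, normalised to DMSO negative control.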

[5] = molecular target: Myc proto-oncogene protein (Homo sapiens) (UniProt P01106); experiment: ATG_Myc_CIS: Attagene CIS-FACTORIAL HepG2 Assay for human Myelocytomatosis (Myc) Proto-Oncogene Transcription Factor (AID 2282990); conditions: HepG2, Attagene cis-reporter transcription factor activity; actives raise or lower the signal
Summary of the method: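 After 24 h chemical treatment of HepG2 cells carrying multiplexed cis-regulated reporter constructs, reporter transcripts quantified by RT-PCR and capillary electrophoresis of fluorescent fragments. Gain or loss fitted against DMSO baseline.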

[6] = ATG_NF_kB_CIS: Attagene CIS-FACTORIAL HepG2 Assay for human Nuclear Factor Kappa B (NF-kB) (AID 2282991); conditions: HepG2 Attagene cis-factorial NF-kB reporter mRNA; actives raise or lower the signal
Summary of the method: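 DMSO served as negative control and baseline for bidirectional curve fitting. Transiently transfected HepG2 cells were dosed for 24 h, then reporter transcripts were measured by RT-PCR with capillary electrophoresis detection.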

[7] = ATG_NRF2_ARE_CIS: Attagene CIS-FACTORIAL HepG2 Assay for human Nuclear Factor Erythroid 2 Related Factor 2 (NFR2) response to Antioxidant Response Elements (ARE) (AID 2282992); conditions: HepG2 Attagene ARE/NRF2 reporter, transcription factor activity; actives raise or lower the signal;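 for AC50: reporter mRNA level measured by RT-PCR and capillary electrophoresis fluorescence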
Summary of the method: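 Endogenous transcription factor activity in human liver HepG2 cells is tracked via a cis-element-driven reporter within a multiplexed set. mRNA induction is read by RT-PCR and capillary electrophoresis after 24 h, with DMSO as baseline.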

[8] = ATG_Oct_MLP_CIS: Attagene CIS-FACTORIAL HepG2 Assay for human Octamer-Binding Transcription Factor (Oct) (AID 2282993); conditions: HepG2 Attagene cis-factorial Oct reporter, mRNA; actives raise or lower the signal
Summary of the method: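 HepG2, transient MRTU transfection, cis promoter elements; 24 h dosing; RT-PCR/CE fluorescence read-out of reporter mRNA; fit both directions vs DMSO.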

[9] = molecular target: Cellular tumor antigen p53 (Homo sapiens) (UniProt P04637); experiment: ATG_p53_CIS: Attagene CIS-FACTORIAL HepG2 Assay for human p53 Transcription Factor (AID 2282994); conditions: HepG2 p53 cis-element reporter, Attagene mRNA; actives raise or lower the signal
Summary of the method: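 Steps: transfect HepG2 with multiplexed cis reporter constructs; dose chemicals 24 h; extract RNA, reverse-transcribe, PCR-amplify reporter sequences; FAM-label, HpaI-digest, resolve fragments by CE. Activity fitted both directions relative to DMSO.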

[10] = molecular target: human Peroxisome Proliferator-activated Receptor delta (PPARd), PPARD (gene 5467) (UniProt Q03181); experiment: ATG_PPARd_TRANS: Attagene TRANS-FACTORIAL HepG2 Assay for human Peroxisome Proliferator-activated Receptor delta (PPARd) (AID 2283002; active = hit-call score of the fitted dose curve at least 0.9, where 1 is the maximum)
Summary of the method: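 Read-out is induced reporter mRNA, quantified by RT-PCR with fluorescent labelling and capillary electrophoresis after 24 h dosing. Cells are HepG2 transiently carrying multiple GAL4-UAS reporter units driven by exogenous NR-GAL4 chimeras; DMSO serves as baseline.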

[11] = molecular target: Nuclear receptor subfamily 4 group A member 2 (Homo sapiens) (UniProt P43354); experiment: ATG_NURR1_TRANS: Attagene TRANS-FACTORIAL HepG2 Assay for human Nuclear Receptor Related Protein 1 (NURR1) (AID 2282985; active = hit-call score of the fitted dose curve at least 0.9, where 1 is the maximum); conditions: HepG2 Attagene TRANS reporter, mRNA readout
Summary of the method: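 Reporter transcript induction, measured by RT-PCR with fluorescent labelling, HpaI digestion and capillary electrophoresis, after 24 hr dosing of human HepG2 cells transiently expressing an exogenous NR-Gal4 fusion with GAL4-UAS-driven reporters; DMSO as baseline.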

[12] = molecular target: Nuclear respiratory factor 1 (Homo sapiens) (UniProt Q16656); experiment: ATG_NRF1_CIS: Attagene CIS-FACTORIAL HepG2 Assay for human Nuclear Respiratory Factor 1 (NRF1) Orphan Gene (AID 2282987); conditions: HepG2 NRF1 cis-element reporter, Attagene multiplex; actives raise or lower the signal
Summary of the method: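 Reporter mRNA induction or loss in HepG2 cells after 24 h dosing; cis-regulated reporter constructs report endogenous transcription-factor activity. Quantified by RT-PCR/capillary electrophoresis fluorescence, DMSO-referenced.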

[13] = molecular target: human Retinoic Acid Receptor beta (RARb), RARB (gene 5915) (UniProt P10826); experiment: ATG_RARb_TRANS: Attagene TRANS-FACTORIAL HepG2 Assay for human Retinoic Acid Receptor beta (AID 2283004; active = hit-call score of the fitted dose curve at least 0.9, where 1 is the maximum)
Summary of the method: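 Readout is reporter mRNA induction: RNA reverse-transcribed, PCR-amplified, FAM-labelled, HpaI-cut and resolved by capillary electrophoresis. Transiently transfected HepG2 cells carrying exogenous NR–Gal4 chimeras were dosed for 24 h; activity fitted upward relative to DMSO.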

[14] = molecular target: human Peroxisome Proliferator-activated Receptor alpha (PPARa), PPARA (gene 5465) (UniProt Q07869); experiment: ATG_PPARa_TRANS: Attagene TRANS-FACTORIAL HepG2 Assay for human Peroxisome Proliferator-activated Receptor alpha (PPARa) (AID 2283001; active = hit-call score of the fitted dose curve at least 0.9, where 1 is the maximum;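 for AC50: potency for gain of reporter signal over DMSO so agonist or activator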)
Summary of the method: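 Reporter transcripts quantified by RT-PCR plus capillary electrophoresis after 24 h treatment, fitted upward relative to DMSO. Cells: human HepG2 transiently carrying multiple GAL4-UAS reporter units driven by NR-Gal4 chimeras.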

[15] = BSK_3C_TissueFactor: BioMAP Diversity Plus: 3C Assay for Tissue Factor Biomarker Activity (AID 2282997); conditions: BioMAP 3C HUVEC, tissue factor biomarker readout; actives raise or lower the signal
Summary of the method: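 HUVEC, 3C system, 24 h post-dose; Tissue Factor by ELISA; bidirectional fit vs DMSO baseline.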

[16] = BSK_3C_uPAR: BioMAP Diversity Plus: 3C Assay for Urokinase-type plasminogen activator receptor (uPAR) Biomarker Activity (AID 2282998); conditions: BioMAP 3C HUVEC, uPAR biomarker ELISA; actives raise or lower the signal
Summary of the method: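 A multiplexed primary-cell system built on human umbilical vein endothelium was used, with chemical present for 24 h before reading. Cell-surface uPAR was detected by ELISA; signal change in either direction counted against DMSO.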

[17] = BSK_4H_Eotaxin3: BioMAP Diversity Plus: 4H Assay for Eotaxin 3 Biomarker Activity (AID 2283000); conditions: primary human endothelial cells (HUVEC); actives raise or lower the signal
Summary of the method: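 Readout is Eotaxin-3 (CCL26) level by ELISA in primary human umbilical vein endothelial cells harvested 24 h after chemical exposure; activity fitted in both directions against DMSO control.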

[18] = read-out: Intercellular Adhesion Molecule 1 (ICAM1), ICAM1 (gene 3383); experiment: BSK_3C_ICAM1: BioMAP Diversity Plus: 3C Assay for Intercellular Adhesion Molecule 1 (ICAM1) Biomarker Activity (AID 2283003); conditions: primary human endothelial cells (HUVEC); actives raise or lower the signal
Summary of the method: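 ELISA readout of ICAM1 in human umbilical vein endothelial cells in the 3C system, taken 24 h post-dose. Gain or loss of signal versus DMSO was fitted in both directions, with SRB total-protein staining run in parallel.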

[19] = BSK_3C_VCAM1: BioMAP Diversity Plus: 3C Assay for Vascular cell adhesion molecule 1 (VCAM1) Biomarker Activity (AID 2282999); conditions: BioMAP 3C HUVEC, VCAM1 ELISA, cytokine-stimulated; actives raise or lower the signal
Summary of the method: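 Activity fitted in both directions relative to DMSO, with ELISA measurement of the surface marker on primary HUVEC (3C) at 24 h post-treatment; parallel SRB staining (0.1% SRB, TCA-fixed, 560 nm) flagged overt cytotoxicity.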

Measured: AC50

Sequence of human Peroxisome Proliferator-activated Receptor alpha (PPARa), PPARA (gene 5465) (Q07869 whole entry, looked up, the tested form may be a part): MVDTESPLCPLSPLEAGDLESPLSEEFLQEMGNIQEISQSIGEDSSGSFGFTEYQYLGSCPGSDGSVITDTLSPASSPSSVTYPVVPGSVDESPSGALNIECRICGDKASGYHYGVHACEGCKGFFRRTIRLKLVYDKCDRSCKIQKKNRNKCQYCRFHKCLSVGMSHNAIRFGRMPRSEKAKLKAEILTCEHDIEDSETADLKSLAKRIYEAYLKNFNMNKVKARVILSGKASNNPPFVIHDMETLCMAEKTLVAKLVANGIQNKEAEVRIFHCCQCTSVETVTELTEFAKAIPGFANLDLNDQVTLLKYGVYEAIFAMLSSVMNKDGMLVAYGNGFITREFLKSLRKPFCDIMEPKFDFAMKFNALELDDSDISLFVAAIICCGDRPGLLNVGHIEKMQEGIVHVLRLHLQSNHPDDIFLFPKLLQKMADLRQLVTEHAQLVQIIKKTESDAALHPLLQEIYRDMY
Sequence of Cellular tumor antigen p53 (Homo sapiens) (P04637 whole entry, looked up, the tested form may be a part): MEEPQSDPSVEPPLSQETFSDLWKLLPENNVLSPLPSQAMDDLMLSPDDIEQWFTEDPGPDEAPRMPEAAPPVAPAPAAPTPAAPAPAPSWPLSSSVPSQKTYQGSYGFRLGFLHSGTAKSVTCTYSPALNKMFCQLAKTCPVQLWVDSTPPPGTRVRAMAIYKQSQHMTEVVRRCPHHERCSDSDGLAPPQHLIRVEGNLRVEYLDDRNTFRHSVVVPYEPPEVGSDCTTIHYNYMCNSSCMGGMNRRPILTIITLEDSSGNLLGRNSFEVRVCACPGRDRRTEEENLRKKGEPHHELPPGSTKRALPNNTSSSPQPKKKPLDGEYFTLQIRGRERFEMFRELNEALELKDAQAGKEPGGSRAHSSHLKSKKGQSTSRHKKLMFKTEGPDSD
Sequence of Transcriptional activator Myb (Homo sapiens) (P10242 whole entry, looked up): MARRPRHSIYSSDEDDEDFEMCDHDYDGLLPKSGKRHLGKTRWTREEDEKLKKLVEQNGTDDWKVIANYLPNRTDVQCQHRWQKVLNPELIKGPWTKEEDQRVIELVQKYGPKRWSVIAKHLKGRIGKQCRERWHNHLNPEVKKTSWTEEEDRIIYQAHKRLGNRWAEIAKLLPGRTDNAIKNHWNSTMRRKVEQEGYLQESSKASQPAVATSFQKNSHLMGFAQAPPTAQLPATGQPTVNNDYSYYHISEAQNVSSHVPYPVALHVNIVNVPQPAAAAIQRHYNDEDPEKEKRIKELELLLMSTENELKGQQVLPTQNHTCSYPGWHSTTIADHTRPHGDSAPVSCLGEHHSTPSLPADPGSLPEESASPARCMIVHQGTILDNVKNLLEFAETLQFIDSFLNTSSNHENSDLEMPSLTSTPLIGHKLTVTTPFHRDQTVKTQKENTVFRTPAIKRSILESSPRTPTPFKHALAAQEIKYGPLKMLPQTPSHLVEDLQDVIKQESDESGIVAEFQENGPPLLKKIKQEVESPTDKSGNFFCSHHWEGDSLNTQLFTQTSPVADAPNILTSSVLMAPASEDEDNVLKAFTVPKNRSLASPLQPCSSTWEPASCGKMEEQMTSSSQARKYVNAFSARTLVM
Sequence of Myc proto-oncogene protein (Homo sapiens) (P01106 whole entry, looked up, the tested form may be a part): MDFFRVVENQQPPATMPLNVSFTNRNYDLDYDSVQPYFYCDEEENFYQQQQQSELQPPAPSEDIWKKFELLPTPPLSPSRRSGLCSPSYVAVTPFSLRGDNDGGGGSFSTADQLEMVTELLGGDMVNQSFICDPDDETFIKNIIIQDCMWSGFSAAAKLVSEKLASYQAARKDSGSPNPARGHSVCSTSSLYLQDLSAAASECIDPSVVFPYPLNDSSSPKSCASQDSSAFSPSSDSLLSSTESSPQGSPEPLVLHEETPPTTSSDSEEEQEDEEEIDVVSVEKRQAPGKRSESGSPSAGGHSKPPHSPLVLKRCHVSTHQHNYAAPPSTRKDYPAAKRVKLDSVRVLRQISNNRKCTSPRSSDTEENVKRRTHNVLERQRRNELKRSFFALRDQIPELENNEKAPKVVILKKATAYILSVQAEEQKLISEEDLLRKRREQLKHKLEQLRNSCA
Sequence of human Peroxisome Proliferator-activated Receptor delta (PPARd), PPARD (gene 5467) (Q03181 whole entry, looked up, the tested form may be a part): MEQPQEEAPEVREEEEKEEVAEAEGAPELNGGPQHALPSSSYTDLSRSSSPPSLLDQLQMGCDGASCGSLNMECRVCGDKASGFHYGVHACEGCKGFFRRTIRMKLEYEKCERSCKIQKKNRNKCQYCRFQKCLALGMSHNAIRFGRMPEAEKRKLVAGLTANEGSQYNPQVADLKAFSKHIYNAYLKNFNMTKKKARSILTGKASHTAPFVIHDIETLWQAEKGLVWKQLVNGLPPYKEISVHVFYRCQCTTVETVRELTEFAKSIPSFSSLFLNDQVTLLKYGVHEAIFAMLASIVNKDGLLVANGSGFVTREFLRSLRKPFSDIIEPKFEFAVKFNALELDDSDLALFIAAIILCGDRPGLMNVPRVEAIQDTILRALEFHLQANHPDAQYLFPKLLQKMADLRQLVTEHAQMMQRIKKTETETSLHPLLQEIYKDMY
Sequence of Nuclear receptor subfamily 4 group A member 2 (Homo sapiens) (P43354 whole entry, looked up, the tested form may be a part): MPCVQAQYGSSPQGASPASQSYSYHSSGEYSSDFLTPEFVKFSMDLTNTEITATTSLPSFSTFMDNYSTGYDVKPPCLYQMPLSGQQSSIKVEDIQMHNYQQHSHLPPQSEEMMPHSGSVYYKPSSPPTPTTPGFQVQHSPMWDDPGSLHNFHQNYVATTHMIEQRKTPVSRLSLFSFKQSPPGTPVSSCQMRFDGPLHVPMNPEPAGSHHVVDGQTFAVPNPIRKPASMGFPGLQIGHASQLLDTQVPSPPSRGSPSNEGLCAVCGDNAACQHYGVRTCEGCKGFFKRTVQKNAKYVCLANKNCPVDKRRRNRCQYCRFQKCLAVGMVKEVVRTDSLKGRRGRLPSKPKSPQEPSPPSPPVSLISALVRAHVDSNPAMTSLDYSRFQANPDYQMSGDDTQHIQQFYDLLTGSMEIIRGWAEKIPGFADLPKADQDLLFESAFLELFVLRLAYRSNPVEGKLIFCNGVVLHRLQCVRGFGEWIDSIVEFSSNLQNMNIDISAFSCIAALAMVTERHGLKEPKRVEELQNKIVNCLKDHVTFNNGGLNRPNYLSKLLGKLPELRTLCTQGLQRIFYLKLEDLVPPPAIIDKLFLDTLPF
Sequence of Nuclear respiratory factor 1 (Homo sapiens) (Q16656 whole entry, looked up): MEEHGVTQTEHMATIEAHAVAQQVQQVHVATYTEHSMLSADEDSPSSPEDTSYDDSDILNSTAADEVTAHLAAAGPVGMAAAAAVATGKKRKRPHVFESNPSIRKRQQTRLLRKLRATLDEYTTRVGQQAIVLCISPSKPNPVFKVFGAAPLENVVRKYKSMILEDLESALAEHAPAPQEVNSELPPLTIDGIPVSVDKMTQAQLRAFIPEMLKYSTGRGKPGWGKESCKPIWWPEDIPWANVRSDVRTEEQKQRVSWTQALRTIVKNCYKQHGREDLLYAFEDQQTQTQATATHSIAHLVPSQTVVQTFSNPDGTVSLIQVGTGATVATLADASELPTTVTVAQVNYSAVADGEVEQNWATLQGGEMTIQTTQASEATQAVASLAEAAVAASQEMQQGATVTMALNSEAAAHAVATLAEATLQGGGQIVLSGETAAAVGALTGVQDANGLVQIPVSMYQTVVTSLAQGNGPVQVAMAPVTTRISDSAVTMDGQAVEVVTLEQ
Sequence of human Retinoic Acid Receptor beta (RARb), RARB (gene 5915) (P10826 whole entry, looked up, the tested form may be a part): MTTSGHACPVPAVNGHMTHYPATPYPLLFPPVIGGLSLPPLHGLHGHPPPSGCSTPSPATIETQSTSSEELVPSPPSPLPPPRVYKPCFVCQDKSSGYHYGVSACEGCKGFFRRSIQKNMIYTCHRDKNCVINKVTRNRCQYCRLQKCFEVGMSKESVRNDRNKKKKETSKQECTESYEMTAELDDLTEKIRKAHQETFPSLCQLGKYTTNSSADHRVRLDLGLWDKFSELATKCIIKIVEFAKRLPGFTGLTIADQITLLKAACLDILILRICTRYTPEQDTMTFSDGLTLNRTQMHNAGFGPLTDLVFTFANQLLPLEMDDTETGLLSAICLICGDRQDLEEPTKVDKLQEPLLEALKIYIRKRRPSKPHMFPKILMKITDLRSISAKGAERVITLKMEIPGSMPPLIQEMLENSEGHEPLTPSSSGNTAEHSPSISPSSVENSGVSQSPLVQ

O=[N+]([O-])c1cc([As](=O)(O)O)ccc1O
inactive: [1] | [2] | [3] | [4] | [5] | [6] | [7] | [8] | [9] | [10]

O=S(=O)(Oc1ccc(Cl)cc1)c1ccc(Cl)cc1
inactive: [1] | [11] | [3] | [12] | [4] | [5] | [6] | [8]
active: [7] 23.1 µM

CC(C)(c1ccc(O)c(-c2ccccc2)c1)c1ccc(O)c(-c2ccccc2)c1
not listed: [2] | [7] | [14] | [15] | [16] | [17] | [18] | [19]
inactive: all other assays above

CCOP(=S)(OCC)O/N=C(\C#N)c1ccccc1
inactive: [1] | [3] | [4] | [5] | [6] | [8] | [9] | [10]
active: [7] 27.7 µM

O=S1OC[C@@H]2[C@H](CO1)[C@]1(Cl)C(Cl)=C(Cl)[C@@]2(Cl)C1(Cl)Cl (some centres undefined)
active: [8] 100 µM
inactive: [1] | [3] | [12] | [4] | [6] | [9]

N#Cc1ccccc1Cl
inactive: [1] | [3] | [12] | [4] | [5] | [6] | [7] | [8] | [14] | [10]

O=S1(=O)OC(c2cc(Br)c(O)c(Br)c2)(c2cc(Br)c(O)c(Br)c2)c2ccccc21
active: [6] 93 µM | [7] 60.1 µM
inactive: [1] | [11] | [3] | [12] | [4] | [5] | [8] | [14] | [10]

C#CCOC(=O)/C=C(C)/C=C/CC(C)CCCC(C)C (centres undefined)
active: [11] 16.6 µM | [8] 35.7 µM | [16] 33.5 µM | [17] 20 µM | [14] 14.9 µM
not listed: [2] | [7] | [13] | [19]
inactive: all other assays above

Cc1c([N+](=O)[O-])c(C)c([N+](=O)[O-])c(C(C)(C)C)c1[N+](=O)[O-]
inactive: [1] | [3] | [12] | [4] | [5] | [7] | [8] | [15]
active: [11] 11.3 µM | [16] 20 µM | [19] 20 µM | [17] 28.2 µM | [18] 20 µM

CCCCCCCCCCCCN(C)C
active: [12] 54.2 µM | [4] 57.2 µM | [5] 50.9 µM | [7] 46.9 µM | [8] 54.9 µM | [9] 33.4 µM
not listed: [2] | [6] | [10] | [11] | [13]
inactive: all other assays above

CC(C)(C1CCC(O)CC1)C1CCC(O)CC1 (centres undefined)
inactive: [1] | [11] | [3] | [12] | [4] | [5] | [6] | [7] | [8] | [9]
